TDP1 cell noCPT: qHTS for Inhibitors of human tyrosyl-DNA phosphodiesterase 1 (TDP1): qHTS in cells in absence of CPT; DT40 Tdp1-/- hTDP1 cells, no CPT, ATP luminescence, 48 h; Potency, µM (top dose mostly 46.2 µM), inactives show top-dose activity change, negative = growth inhibition, hits mostly inhibitors; hit rate 15% among 420,000; further: potency means the concentration at half of the fitted maximal effect; nearly all actives have a fitted effect of over 55% in size
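Growth of hTDP1-complemented DT40 Tdp1-knockout cells is measured by ATP luminescence after at least 48 hr compound exposure at 37 °C, with DMSO substituting for the 20 nM CPT used in the parallel screen.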
Gal4-VP16 FLuc: counter-screen for ROR gamma inhibitors: Gal4-VP16 reporter | Drosophila S2 Gal4-VP16 UAS-luciferase, luminescence, 20 h | Potency, µM (series often up to 53.6 µM), inactives show at the top dose activity, negative = inhibition, actives largely listed as inhibitors | hit rate 3.5% among 310,000;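 further: Gal4-VP16 expression switched on by copper sulfate through the metallothionein promoter; potency means the concentration at half of the fitted maximal effect; nearly all actives have a fitted effect of over 50% in size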
IL1B secr inh: blocks inflammasome-driven IL-1 beta release. activity change, % at 57.5 µM. THP-1 LPS/ATP IL-1B secretion, AlphaLISA, 16 h; active compounds read low. hit rate 4.7% among 360,000; in the data active means activity change below about -50%; inconclusive means mostly about -30% to -49%
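THP-1 cells pretreated 1 hr with compounds (up to 57.5 uM final), then stimulated with LPS (250 ng/mL final) plus ATP (1.25 mM final); secreted IL-1B measured by AlphaLISA after 16 hr, decreased signal indicating inhibition.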
RORg inh: inhibitors of mouse ROR gamma transcriptional activity | Drosophila S2 Gal4-RORgamma UAS-luciferase reporter, 20 h | AID 2551 | P51450 | Potency, µM (doses to about 53.6 µM), without a hit: at the top dose activity change, negative = inhibition, actives largely listed as inhibitors | hit rate 5.4% among 310,000; further: potency means the concentration at half of the fitted maximal effect; nearly all actives have a fitted effect of over 60% in size
Target sequence (P51450 whole entry, looked up, the tested form may be a part): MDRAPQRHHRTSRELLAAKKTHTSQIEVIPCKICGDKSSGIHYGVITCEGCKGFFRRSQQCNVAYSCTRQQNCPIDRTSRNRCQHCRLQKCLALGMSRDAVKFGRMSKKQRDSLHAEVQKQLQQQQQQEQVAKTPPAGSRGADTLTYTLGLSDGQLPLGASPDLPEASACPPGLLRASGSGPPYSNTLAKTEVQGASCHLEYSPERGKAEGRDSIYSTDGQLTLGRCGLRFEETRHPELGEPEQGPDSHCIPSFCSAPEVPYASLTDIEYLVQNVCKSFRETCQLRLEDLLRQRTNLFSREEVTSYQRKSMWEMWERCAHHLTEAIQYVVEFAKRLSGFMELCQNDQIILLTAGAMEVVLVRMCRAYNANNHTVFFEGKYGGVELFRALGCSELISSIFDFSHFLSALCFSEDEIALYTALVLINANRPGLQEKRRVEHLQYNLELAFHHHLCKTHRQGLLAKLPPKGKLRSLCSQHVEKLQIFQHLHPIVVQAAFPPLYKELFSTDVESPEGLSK
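In this cell-based reporter format, copper sulfate (700 uM final) drives Gal4–ROR gamma fusion expression from a metallothionein promoter in Drosophila Schneider cells; compounds preincubated 1 hr, reporter read after 20 hr at ambient temperature.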
TDP1 cell CPT: growth inhibition of DT40 Tdp1-/-;hTDP1 cells with camptothecin (screen for TDP1 inhibitors) | hit rate 12% among 420,000 | chicken DT40 Tdp1-/-;hTDP1 cells + 20 nM CPT, ATP luminescence, 48 h | Potency, µM (highest dose often 46.2 µM), for the others: at the highest dose activity change, negative = growth inhibition, hits mostly inhibitors | AID 686979; further: potency means the concentration at half of the fitted maximal effect; nearly all actives have a fitted effect of over 55% in size
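Chicken DT40 Tdp1-/- cells stably complemented with human TDP1 were seeded at 400 cells/well in medium containing 20 nM camptothecin, exposed to pin-transferred compounds, and grown at 37 °C for at least 48 hr. Viability was read as ATP luminescence.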
ELG1 repair inh: blocks ELG1-dependent DNA repair in HEK293T cells | Potency, µM (top dose mostly 46.1 µM), without a hit: at the highest dose activity change, negative = inhibition, usual class: inhibitors | HEK293T ELG1-luciferase reporter, luminescence, 16 h; DNA damage induced by 5-fluorouridine | hit rate 2.3% among 330,000 | AID 504467; further: potency means the concentration at half of the fitted maximal effect; nearly all actives have a fitted effect of over 55% in size
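Overnight (16 hr) co-exposure of 2,000 cells/well to 5-fluorouridine and compound at 37 °C preceded detection. Luciferase was quantified via ONE-Glo luminescence; loss of signal denotes inhibition.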
The depositor's hits bear a star; [ ] = another dose, or the depositor's remark. Rows were chosen to be rich in hits. Some 21% of all compounds tested hit in one or more screens of this group. Unless noted, the call rests on the fitted dose curve; in most records, active means well fitted curve in the direction sought with a large enough effect; inconclusive means small, poorly fitted or top-dose-only effect, or another doubt; inactive means no such curve, though single readings can be large; an effect the other way counts as inactive or inconclusive. On the % scale 0 is the no-effect control and ±100 the full control effect.

`Nc1nc(SCC(=O)Nc2ccc(Oc3ccccc3)cc2)n[nH]1` gave TDP1 cell noCPT -9.0%, Gal4-VP16 FLuc 17.8µM*, IL1B secr inh 9.8, RORg inh inconclusive, TDP1 cell CPT -4.1% and ELG1 repair inh -0.9%.
COc1ccccc1CNC(=O)c1cnn(-c2ccc(F)cc2F)c1C1CCN(C(=O)OC(C)(C)C)CC1 was read as TDP1 cell noCPT inconclusive and TDP1 cell CPT 16.4µM*.
Screening N#Cc1ccccc1NC(=O)C1SC(=Nc2ccccc2)C(C(=O)Nc2ccc(Cl)cc2)=C1N (stereo not drawn) returned TDP1 cell noCPT 20.6µM*, Gal4-VP16 FLuc -7.2%, IL1B secr inh -83.9*, RORg inh -1.1%, TDP1 cell CPT 16.4µM* and ELG1 repair inh inconclusive.
`OC[C@@H](O)C(O)[C@@H](O)CO` (stereo partly drawn) gave Gal4-VP16 FLuc -3.7% and RORg inh 1.6%.
For Nc1c(C(=O)c2ccc(Br)cc2)oc2ccccc12 the results were TDP1 cell noCPT 15.7%, Gal4-VP16 FLuc -0.2%, IL1B secr inh 11.5, RORg inh 18.9%, TDP1 cell CPT 6.5% and ELG1 repair inh inconclusive.
Screening CN(C)c1ncnc2c1nnn2C1OC(CO)C(O)C1O (stereo not drawn) returned TDP1 cell noCPT 0.326µM*, IL1B secr inh 95.8 and TDP1 cell CPT 0.581µM*.
Screening CC1Cc2ccccc2N1C(=O)c1ccc(N2CCCC2)c([N+](=O)[O-])c1 (stereo not drawn) returned TDP1 cell noCPT inconclusive, Gal4-VP16 FLuc inconclusive, IL1B secr inh -81.7*, RORg inh inconclusive, TDP1 cell CPT inconclusive and ELG1 repair inh inconclusive.
Screening C=CCNC(=S)Nc1ccc(N(C)C)cc1 returned TDP1 cell noCPT inconclusive, Gal4-VP16 FLuc inconclusive, IL1B secr inh 14.4, RORg inh 11.2µM*, TDP1 cell CPT inconclusive and ELG1 repair inh inconclusive.
COc1ccc(-c2nc(-c3cccc(C)c3)no2)cc1OC was read as TDP1 cell noCPT -7.9%, Gal4-VP16 FLuc inconclusive, IL1B secr inh -21.2, RORg inh inconclusive, TDP1 cell CPT -17.3% and ELG1 repair inh inconclusive.
`O=C(Nc1cccc(O)c1)c1cc(-c2ccccc2Cl)on1` gave TDP1 cell noCPT -5.3%, Gal4-VP16 FLuc 1.26µM*, IL1B secr inh inconclusive, RORg inh 0.224µM*, TDP1 cell CPT -15.2% and ELG1 repair inh inconclusive.
For O=C(Nc1cccc(C(=O)NC2CC2)c1)c1ccc(Cl)c(S(=O)(=O)N2CCOCC2)c1 the results were TDP1 cell noCPT inconclusive, IL1B secr inh 15.0, TDP1 cell CPT -28.2% and ELG1 repair inh 12.6µM*.
Screening CCOC(=O)N1CCc2c(sc3c2c(=O)n(Cc2ccccc2)c(=O)n3CC(=O)Nc2ccccc2F)C1 returned TDP1 cell noCPT -4.0% and TDP1 cell CPT 2.1%.
`CC(Oc1ccccc1)C(=O)NNC(=O)c1ccccn1` (stereo not drawn) gave TDP1 cell noCPT 7.31µM*, Gal4-VP16 FLuc inconclusive, IL1B secr inh 36.4, RORg inh 7.94µM*, TDP1 cell CPT 10.3µM* and ELG1 repair inh 20.0%.
CCOc1ccc(OCCn2c(S(=O)(=O)O)nc3c(N)ncnc32)cc1 was read as TDP1 cell noCPT 18.3%, Gal4-VP16 FLuc -7.9%, IL1B secr inh 3.0, RORg inh -14.8%, TDP1 cell CPT -5.3% and ELG1 repair inh -13.7%.
`Cc1ccc(NS(=O)(=O)c2cc(C(=O)Nc3cccc([N+](=O)[O-])c3)ccc2C)cc1` gave TDP1 cell noCPT inconclusive, Gal4-VP16 FLuc inconclusive, IL1B secr inh -80.4*, RORg inh inconclusive, TDP1 cell CPT inconclusive and ELG1 repair inh inconclusive.
Screening COc1cccc(-c2nc(N3CCC(C)CC3)c3ccccc3n2)c1O returned TDP1 cell noCPT 20.6µM*, Gal4-VP16 FLuc -6.5%, IL1B secr inh 13.3, RORg inh 20.1%, TDP1 cell CPT 18.4µM* and ELG1 repair inh -17.8%.
`CCCCCCC1=Cc2cc(OC)c(OC)cc2C(C(C(C)=O)C(=O)OCC)O1` (stereo not drawn) gave Gal4-VP16 FLuc -9.9%[10 µM] and RORg inh -13.3%[10 µM].
CN(C(=O)C1CCC(=O)N(Cc2cccc(F)c2)C1)C1CCCCC1 (stereo not drawn) was read as TDP1 cell noCPT inconclusive, Gal4-VP16 FLuc -5.3%, IL1B secr inh 17.0, RORg inh inconclusive, TDP1 cell CPT inconclusive and ELG1 repair inh inconclusive.
Screening CC(=O)c1cccc(NC(=O)NCCc2ccc(Cl)cc2)c1 returned TDP1 cell noCPT -20.4%, Gal4-VP16 FLuc 1.2%, IL1B secr inh -15.7, RORg inh 31.0%, TDP1 cell CPT inconclusive and ELG1 repair inh 5.6%.
`COc1ccc(C(=O)NC(=S)Nc2ccc(N3CCN(C(C)=O)CC3)cc2)cc1[N+](=O)[O-]` gave TDP1 cell noCPT inconclusive, Gal4-VP16 FLuc 17.8µM*, IL1B secr inh -1.2, RORg inh inconclusive, TDP1 cell CPT -28.9% and ELG1 repair inh -27.5%.
`CCOC(=O)CSc1nc2sc(C)c(C)c2c(=O)n1C` gave TDP1 cell noCPT -24.3%, Gal4-VP16 FLuc -0.6%, IL1B secr inh 13.2, RORg inh -3.1%, TDP1 cell CPT inconclusive and ELG1 repair inh 11.2%.
COc1cc2c(cc1NC(=O)c1ccccc1-c1ccccc1C(=O)O)-c1ccccc1C2 was read as TDP1 cell noCPT -7.8%, IL1B secr inh -19.7 and TDP1 cell CPT 0.1%.
CN(C)/C=C1/C=C(c2ccccc2)OC1=O was read as TDP1 cell noCPT inconclusive, Gal4-VP16 FLuc -15.7%, IL1B secr inh -53.3*, RORg inh 6.2%, TDP1 cell CPT inconclusive and ELG1 repair inh inconclusive.
COc1ccc(-n2c(O)c(C=NCc3ccccn3)c3ccccc3c2=O)c(OC)c1 was read as TDP1 cell noCPT -23.8%, Gal4-VP16 FLuc 0.2%, IL1B secr inh -12.3, RORg inh -33.7%, TDP1 cell CPT inconclusive and ELG1 repair inh 14.7%.
For C[C@H](NC(=O)c1[nH]cnc1C(=O)Nc1ccc(CNC(=O)OC(C)(C)C)cc1)C(=O)OCc1ccccc1 the results were TDP1 cell noCPT 18.4µM*, Gal4-VP16 FLuc inconclusive, IL1B secr inh 1.1, RORg inh inconclusive, TDP1 cell CPT inconclusive and ELG1 repair inh -29.5%.
Screening O=C(O)c1cccc2c1Cc1cc([N+](=O)[O-])ccc1-2 returned TDP1 cell noCPT inconclusive, IL1B secr inh inconclusive and TDP1 cell CPT -17.4%.
`Cn1c(-c2csc(-c3cccc(C(F)(F)F)c3)n2)n[nH]c1=S` gave TDP1 cell noCPT inconclusive, Gal4-VP16 FLuc 0.4%, IL1B secr inh 0.5, RORg inh 4.47µM*, TDP1 cell CPT inconclusive and ELG1 repair inh -0.8%.
`COc1cccc(CNC(=O)CCC2CCCN(C(=O)CCC(F)(F)F)C2)c1` (stereo not drawn) gave TDP1 cell noCPT -26.5%, Gal4-VP16 FLuc 7.2%, IL1B secr inh -3.9, RORg inh -3.1%, TDP1 cell CPT -17.7% and ELG1 repair inh 12.0%.
